# BAZ2B inh – blocks human BAZ2B; Q9UIF8; AlphaScreen BAZ2B-H3K14Ac peptide displacement; Potency, µM (titrated, usually from 114 µM), actives largely listed as inhibitors; 360,000 tested, 4.4% active; note: nearly all actives have a fitted effect of over 60% in size
#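 BAZ2B (50 nM) with biotin-H3(5-23)K14Ac peptide (50 nM) in PBS pH 7.4, 0.01% Tween-20, preformed 30 min, then compound 30 min at room temperature; top concentration 110uM. AlphaScreen streptavidin donor/nickel chelate acceptor beads (10 ug/mL final), 20 min dark, signal read.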
# JMJD2A Tudor inh – JMJD2A Tudor domain (human) inhibition; AID 504339; AlphaScreen JMJD2A-Tudor / H3K4me3 peptide binding; Potency, µM (top dose mostly 114 µM), most hits filed as inhibitors; 390,000 tested, 4.4% active; O75164; note: nearly all actives have a fitted effect of over 50% in size
# Six1-Eya2 blk – Six1/Eya2 interaction inhibition | Q15475+O00167 | AlphaScreen GST-Six1/His-Eya2 binding, biochemical; active compounds read low | activity change, % (test concentration not listed) | 360,000 tested, 0.56% active; in the data active = activity change below about -65%; inconclusive = mostly about -30% to -63%
# Target sequence (O00167 whole entry, looked up): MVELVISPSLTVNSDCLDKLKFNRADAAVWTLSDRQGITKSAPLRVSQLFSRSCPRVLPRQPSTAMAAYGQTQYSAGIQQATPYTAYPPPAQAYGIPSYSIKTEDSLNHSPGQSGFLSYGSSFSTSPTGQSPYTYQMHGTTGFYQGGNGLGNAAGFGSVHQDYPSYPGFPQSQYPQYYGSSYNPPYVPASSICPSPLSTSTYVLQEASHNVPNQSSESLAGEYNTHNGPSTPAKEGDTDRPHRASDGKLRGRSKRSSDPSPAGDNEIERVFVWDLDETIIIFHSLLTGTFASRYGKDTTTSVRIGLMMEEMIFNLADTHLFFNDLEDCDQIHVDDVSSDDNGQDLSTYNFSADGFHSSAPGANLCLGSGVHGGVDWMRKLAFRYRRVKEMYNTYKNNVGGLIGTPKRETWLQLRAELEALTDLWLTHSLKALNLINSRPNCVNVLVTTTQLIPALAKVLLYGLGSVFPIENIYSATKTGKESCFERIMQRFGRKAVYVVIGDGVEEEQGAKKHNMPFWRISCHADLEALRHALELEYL
# Target sequence (Q15475 whole entry, looked up): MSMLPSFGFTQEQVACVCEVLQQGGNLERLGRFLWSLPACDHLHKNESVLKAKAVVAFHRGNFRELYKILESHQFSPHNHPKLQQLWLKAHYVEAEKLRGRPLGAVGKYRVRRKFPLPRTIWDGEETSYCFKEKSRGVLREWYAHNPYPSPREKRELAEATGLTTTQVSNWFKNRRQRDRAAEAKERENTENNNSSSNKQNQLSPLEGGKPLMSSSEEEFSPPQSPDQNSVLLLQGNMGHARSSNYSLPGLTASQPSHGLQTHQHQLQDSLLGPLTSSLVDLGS
#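 AlphaScreen luminescence read after one hour at 37 °C in darkness. Pin-transferred compounds met GST-Six1 and His-Eya2 protein (5X stock 250 nM/500 nM) plus glutathione donor and Ni-chelate acceptor beads (5X, 50 ug/mL).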
# CtBP-E1A inh – CtBP/E1A binding inhibition; activity change, % (no concentration beside the values); AlphaScreen GST-E1A/His-CtBP binding, 1536-well; active compounds read low; 340,000 tested, 0.49% active; in the data active = activity change below about -65%; inconclusive = mostly about -30% to -63%
#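 In 5 uL wells, 23 nL compound meets equimolar GST-E1A and His-CtBP (5X stock 125 nM each) for 2 h, 37 °C. Beads (5X, 50 ug/mL) then 1 h, 37 °C, dark.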
# G9a inh – blocks human histone lysine methyltransferase G9a; 350,000 tested, 8.8% active; Potency, µM (titrated, usually from 102 µM), usual class: inhibitors; Q96KQ7; G9a H3K9 monomethylation, AlphaScreen, 2 h; note: nearly all actives have a fitted effect of over 75% in size
#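 AlphaScreen read-out: biotin-H3K9 peptide (500 nM) methylation by 20 nM enzyme with 20 uM SAM, 2 h at room temperature after 15 min compound preincubation; anti-monomethyl H3K9 antibody plus donor/acceptor beads, 10 min dark.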
# HP1b binding inh – inhibitors of HP1-beta chromodomain binding to methylated histone tails; AlphaScreen HP1-beta / biotin-H3K9me3 peptide binding; 390,000 tested, 0.56% active; P83916; Potency, µM (highest dose often 114 µM), hits mostly inhibitors; AID 540317; note: nearly all actives have a fitted effect of over 70% in size
#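 AlphaScreen: HP1-beta (50 nM) preformed 30 min with biotin-H3(1-18)K9me3 peptide (50 nM) in PBS pH 7.4, 0.01% Tween-20. Compound added for 30 min at RT, then streptavidin donor/nickel chelate acceptor beads (10 ug/mL) for 30 min.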
# Numbers stand for hits; . = inactive; ? = inconclusive; / = no result given; [ ] = dose if it differs, or a comment. Shown are actives, neighbours in structure and some others; about 10% of the full set was active somewhere. Unless noted, calls come from the whole dose curve; as a rule, active = well fitted inhibition curve with a large enough effect; inconclusive = small, poorly fitted or top-dose-only effect; inactive = no such curve, though single readings can be large or run the other way.
SMILES,BAZ2B inh,JMJD2A Tudor inh,Six1-Eya2 blk,CtBP-E1A inh,G9a inh,HP1b binding inh
O=C1/C(=C/c2ccc([N+](=O)[O-])cc2)C=C(c2ccccc2)N1c1ccccc1,.,.,.,.,?,.
NS(=O)(=O)c1ccc(-c2ccc(/C=C3\SC(=S)N(C4CCS(=O)(=O)C4)C3=O)o2)cc1 (stereo not drawn),.,.,.,.,?,.
COc1cc(/C=C2/SC(=S)N(Cc3ccccc3)C2=O)cc(Cl)c1O,12.6µM,25.1µM,.,/,44.7µM,?
Cc1ccc(NC(=O)N2CCC(CN3CCCCC3)CC2)c(Cl)c1,.,.,/,/,.,.
Cc1cccc(CNC(=O)c2ccc3nc(-c4ccccc4)c(-c4ccccc4)nc3c2)c1,.,.,/,/,.,.
COc1ccc(Br)cc1C(=O)Nc1cccc2ccc(C)nc12,.,.,/,/,.,.
COc1ccc(-c2noc(-c3ccc(NCCc4ccccc4)c([N+](=O)[O-])c3)n2)cc1OC,.,.,/,/,.,.
Cc1ccc(N2C(=O)[C@@H]3[C@H](C2=O)C2CCCN2[C@@H]3C(=O)c2ccccc2)cc1 (stereo partly drawn),?,56.2µM,.,.,.[2.33 µM],.
CCOC(=O)c1c(C)c(C(=O)NCCc2ccc(OC)cc2)c(C)n1CC,.,.,/,/,.,.
C/C(=N\Nc1nc(-c2ccccc2)cs1)c1cccs1,40µM,?,.,?,5µM,.
COc1cccc(/C=N/NC(=O)c2ccc([N+](=O)[O-])cc2Cl)c1O,?,.,-89.4,-87.8,?,.
Cc1ccc(NC(=O)NCc2cccn2Cc2ccccc2)c(C)c1,.,.,/,/,.,.
COc1ccc2c(c1)c1c(c(=O)n(Cc3ccccc3)c(=O)n1Cc1cc(C)ccc1C)n2C,.,.,/,/,.,.
COc1cc(C(C)=O)ccc1OCc1cn(CC(=O)c2ccc(O)cc2)nn1,/,22.4µM,.,.,/,.
NC(=O)CC(NC(=O)c1cccc(Br)c1)c1ccc(NC2CCCCCCCCCCC2)c([N+](=O)[O-])c1 (stereo not drawn),.,.,.,.,71µM,.
COc1ccc(N2CCN(C(=O)CSc3c4c(nc5ccc(Cl)cc35)CCCC4)CC2)cc1,/,22.4µM,/,/,11.2µM,.
CCN(C(=O)CN1CCc2ccccc21)c1c(N)n(Cc2ccccc2)c(=O)[nH]c1=O,.,.,.,.,28µM,.
CCN(CC)CCN1C(=O)C(O)=C(C(=O)c2cc3ccccc3o2)C1c1cccnc1 (stereo not drawn),.,.[11.4 µM],.,.,89.1µM,.
O=[N+]([O-])c1ccc(S(=O)(=O)N2CCn3cccc3C2c2ccc(Br)cc2)cc1 (stereo not drawn),?,?,/,/,7.94µM,.
Cc1cc(Cl)ccc1NC(=O)CCCn1nc(C)c2c(C)n(-c3ccccc3)nc2c1=O,.,.,/,/,.,.
COc1ccc(C(=O)c2c(C(F)(F)F)oc3c2C(=O)c2ccccc2C3=O)cc1OC,?,?,?,?,14µM,?
O=C(c1ccco1)N1CCN(Cc2cccnc2)CC1,25.1µM,3.55µM,.,.,3.55µM,.
COc1ccc(-c2nc3cnc(N4CCOCC4)nc3n(-c3ccc(OC)cc3)c2=O)cc1,/,/,/,/,.[0.501 µM],/
Cc1[nH]c2ccccc2c1/C=N/NC(=O)c1cccc([N+](=O)[O-])c1,.,.[11.4 µM],.,/,.,.
O=C(C1CCCN(Cc2ccccc2F)C1)N1CCCC1 (stereo not drawn),56µM,28µM,.,/,40µM,?
SMILES,BAZ2B inh,JMJD2A Tudor inh,Six1-Eya2 blk,CtBP-E1A inh,G9a inh,HP1b binding inh
CC(=O)C(C(C)=O)C1(O)C(=O)c2ccccc2C1=O,.,.,.,.,50µM,.
CC[N+](C)(CC)CC(O)COCC1COc2ccccc2O1 (stereo not drawn),.,.,.,.,6.31µM,.
CC1=C(C(=O)OCc2ccccc2)C(c2ccc(Cl)cc2Cl)NC(=O)N1CCCC(=O)O (stereo not drawn),.,.,.,.,56µM,.
NCCOc1ccccc1-c1ccccc1,.,.,.,.,.,.
Cc1cccc(S(=O)(=O)c2cn(Cc3ccccc3)c3cc(N4CCCCC4)c(F)cc3c2=O)c1,.,.,/,/,.,.
O=C(O)c1ccc(NC(=S)NC(=O)c2ccc3ccccc3c2)cc1,.,?,.,.,/,.
Cc1ccc(O)c(NC(=O)c2ccc(Br)c(S(=O)(=O)N3CCCCC3)c2)c1,17.8µM,?,/,/,?,.
CCOc1ccc2c(c1)c(=O)c(S(=O)(=O)c1ccc(C)cc1)cn2Cc1ccccc1Cl,.,.,/,/,.,.
S=C(NCCCN1CCOCC1)N1CCN(c2nc(-c3ccc(Cl)cc3)cs2)CC1,.,?,.,.,.,.
CCCNC(=O)CCc1nnc2ccc(N3CCN(c4cccc(OC)c4)CC3)nn12,.,.,/,/,.,.

# Source: PubChem BioAssay (National Center for Advancing Translational Sciences (NCATS))
